Laboratory results published in PubChem BioAssay (NCI).
Compounds without any hit were thinned out: in the full panel of roughly 79,000, 15% have a hit. No stated cut-off is given here; in the data, active means growth inhibition above about 70%; inactive means the rest.

What was measured:
[1] = NCI Yeast Anticancer Drug Screen. Data for the rad52 strain (AID 147);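 further: 0% = growth of vehicle-treated control cultures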; details: S. cerevisiae rad52 mutant growth inhibition, active compounds read high
Summary of the method: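 Yeast strain carrying a DNA damage repair alteration was exposed to test compounds. Growth inhibition was measured relative to vehicle-treated controls.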

[2] = NCI Yeast Anticancer Drug Screen. Data for the wt1 strain (AID 149);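 further: 0% = growth of vehicle-treated wt1 cultures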; details: S. cerevisiae wt1 strain (SPY 50644) growth inhibition, active compounds read high
Summary of the method: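 wt1 yeast, compound-treated; % growth inhibition vs vehicle control.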

[3] = NCI Yeast Anticancer Drug Screen. Data for the rad50EPP+ strain (AID 151);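 further: 0% = growth of vehicle-treated control cultures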; details: S. cerevisiae rad50 mutant strain, active compounds read high
Summary of the method: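 Yeast strain carrying rad50 alteration (rad50EPP+) exposed to compounds; growth inhibition measured relative to vehicle-treated controls.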

[4] = NCI Yeast Anticancer Drug Screen. Data for the mgt1 strain (AID 153); details: S. cerevisiae mgt1 mutant growth inhibition, active compounds read high
Summary of the method: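 Yeast mgt1 strain (DNA repair/cell-cycle alteration panel) exposed to compounds; growth inhibition measured relative to vehicle-treated controls.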

[5] = NCI Yeast Anticancer Drug Screen. Data for the rad50 strain (AID 155);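 further: 0% = growth of vehicle-only cultures of the same strain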; details: S. cerevisiae rad50 strain growth inhibition, active compounds read high
Summary of the method: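 Genetically altered yeast (DNA repair pathway); compound treatment; growth inhibition vs vehicle ctrl.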

[6] = NCI Yeast Anticancer Drug Screen. Data for the mec2-1 strain (AID 157); details: S. cerevisiae mec2-1 strain, active compounds read high
Summary of the method: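 mec2-1 yeast strain, carrying an alteration in DNA damage repair or cell cycle control, was exposed to compounds; growth inhibition was measured relative to vehicle-treated controls.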

[7] = NCI Yeast Anticancer Drug Screen. Data for the rad14 strain (AID 159);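 further: 0% = growth of vehicle-treated control cultures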; details: S. cerevisiae rad14 strain growth inhibition, active compounds read high
Summary of the method: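 Test compounds were applied to a repair-deficient yeast strain. Its growth was then compared with that of cultures given vehicle alone, and inhibition was expressed relative to those controls.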

[8] = NCI Yeast Anticancer Drug Screen. Data for the sgs1 mgt1 strain (AID 161);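 further: 0% = growth of cultures given vehicle only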; details: S. cerevisiae sgs1 mgt1 strain, active compounds read high
Summary of the method: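 Yeast cells carrying a defined DNA-repair defect were exposed to test compounds. Growth inhibition was measured relative to vehicle-treated controls.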

[9] = NCI Yeast Anticancer Drug Screen. Data for the CLN2oe strain (AID 163);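 further: 0% = growth of vehicle-only control cultures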; details: S. cerevisiae CLN2oe strain, active compounds read high
Summary of the method: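 Yeast cells carrying a defined cell-cycle control alteration were exposed to test compounds. Growth inhibition was scored against vehicle-treated control cultures.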

[10] = NCI Yeast Anticancer Drug Screen. Data for the cln2 rad14 strain (AID 165);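 further: 0% = growth equal to vehicle treated cultures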; details: S. cerevisiae cln2 rad14 strain, active compounds read high
Summary of the method: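 Yeast carrying cln2 and rad14 alterations (cell cycle control and DNA damage repair) were exposed to compounds. Growth inhibition was measured against vehicle-treated controls.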

[11] = NCI Yeast Anticancer Drug Screen. Data for the bub3 strain (AID 167); details: S. cerevisiae bub3 mutant strain, active compounds read high
Summary of the method: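 Yeast carrying a defined mutation is treated with each compound, and growth is compared with that of vehicle-exposed cells to give inhibition.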

[12] = NCI Yeast Anticancer Drug Screen. Data for the mlh1 strain (AID 171);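 further: 0% = growth of vehicle-treated control cultures of the same strain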; details: S. cerevisiae mlh1 strain growth inhibition, active compounds read high
Summary of the method: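 Yeast carrying a defined genetic alteration in DNA damage repair or cell cycle control were exposed to test compounds. Growth inhibition was measured relative to vehicle-treated controls.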

[13] = NCI Yeast Anticancer Drug Screen. Data for the sgs1 strain (AID 173);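 further: 0% = growth of vehicle-only control cultures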; details: S. cerevisiae sgs1 mutant, active compounds read high
Summary of the method: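 Yeast mutant strains carrying defined defects in DNA damage repair or cell cycle control were exposed to test compounds. Growth inhibition was scored against vehicle-treated controls.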

[14] = NCI Yeast Anticancer Drug Screen. Data for the mlh1 rad18 strain (AID 175); details: S. cerevisiae mlh1 rad18 strain growth inhibition, active compounds read high
Summary of the method: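 Growth inhibition of the yeast strain was measured after compound exposure and expressed relative to vehicle-treated controls. The strain carries defined defects in DNA damage repair.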

[15] = NCI Yeast Anticancer Drug Screen. Data for the rad18 strain (AID 177); details: S. cerevisiae rad18 mutant growth inhibition, active compounds read high
Summary of the method: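 Yeast carrying a defined DNA damage repair alteration were exposed to compounds. Growth inhibition was expressed relative to vehicle-treated controls.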

[16] = at 5.0 µM (retest, dose inferred, filed as 0.5)
[17] = at 50.0 µM (retest, dose inferred, filed as 5.0)

Measured: growth inhibition

ClCCCOc1c(Cl)cc(Cl)cc1Cl
inactive: [1]; at 1.2 µM -2% | [1]; at 3.7 µM 2% | [1]; at 11.0 µM 5% | [1]; at 33.0 µM -3% | [1]; at 100.0 µM 10% | [2]; at 1.2 µM -1% | [2]; at 3.7 µM -2% | [2]; at 11.0 µM -3% | [2]; at 33.0 µM -5% | [2]; at 100.0 µM -1% | [3]; at 1.2 µM -4% | [3]; at 3.7 µM 4% | [3]; at 11.0 µM 13% | [3]; at 33.0 µM 10% | [3]; at 100.0 µM 32% | [4]; at 1.2 µM 0% | [4]; at 3.7 µM -1% | [4]; at 11.0 µM -2% | [4]; at 33.0 µM -1% | [4]; at 100.0 µM 1% | [5]; at 1.2 µM -2% | [5]; at 3.7 µM 4% | [5]; [16] 1% | [5]; at 11.0 µM 5% | [5]; at 33.0 µM 0% | [5]; [17] 13% | [5]; at 50.0 µM -7.15% | [5]; at 100.0 µM 10% | [6]; at 1.2 µM -2% | [6]; at 3.7 µM -2% | [6]; [16] -27% | [6]; at 11.0 µM -2% | [6]; at 33.0 µM -1% | [6]; [17] -12% | [6]; at 50.0 µM 8.65% | [6]; at 100.0 µM 1% | [7]; at 1.2 µM -4% | [7]; at 3.7 µM 2% | [7]; at 11.0 µM 5% | [7]; at 33.0 µM 1% | [7]; at 100.0 µM 13% | [8]; [16] 17% | [8]; [17] 15% | [8]; at 50.0 µM -2.55% | [9]; at 1.2 µM 1% | [9]; at 3.7 µM 0% | [9]; at 11.0 µM 0% | [9]; at 33.0 µM 1% | [9]; at 100.0 µM 5% | [10]; [16] 16% | [10]; [17] 25% | [10]; at 50.0 µM 29.6% | [11]; at 1.2 µM 0% | [11]; at 3.7 µM 1% | [11]; [16] 14% | [11]; at 11.0 µM -2% | [11]; at 33.0 µM -1% | [11]; [17] 13% | [11]; at 50.0 µM 0.6% | [11]; at 100.0 µM 0% | [12]; at 1.2 µM -2% | [12]; at 3.7 µM 0% | [12]; at 11.0 µM 3% | [12]; at 33.0 µM -1% | [12]; at 100.0 µM 9% | [13]; at 1.2 µM -15% | [13]; at 3.7 µM -22% | [13]; at 11.0 µM -21% | [13]; at 33.0 µM -5% | [13]; at 100.0 µM 10% | [14]; [16] 15% | [14]; [17] 60% | [14]; at 50.0 µM 27.1% | [15]; at 1.2 µM -4% | [15]; at 3.7 µM 12% | [15]; at 11.0 µM 12% | [15]; at 33.0 µM -2% | [15]; at 100.0 µM 6%
